High-throughput results as filed in PubChem.
KDM5B inh – blocks human KDM5B histone demethylase activity. AID 1347165. KDM5B demethylase, FDH-coupled NADH fluorescence (FDH is formaldehyde dehydrogenase). Potency, µM (highest dose often 57.7 µM), actives largely listed as inhibitors. actives 2.6% (n = 220,000); active means well fitted inhibition curve with a large enough effect; further: nearly all actives have a fitted effect of over 70% in size
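Compound dilutions met 200 nM (final) KDM5BΔAP for 10 min at room temperature before substrate addition. The substrate mix held 12.5 µM H3K4me3 with cofactors 25 µM α-ketoglutarate and 50 µM Fe²⁺. NADH signal gain over 30 min defined activity.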
A number is an active result; - = inactive; ! = repeats disagree. Many of the other results were omitted from the sample, so hits are more common in it than they were.

SMILES	KDM5B inh
O=C(NCCCNc1ccccc1)NCCc1ccccn1	-
CCN1CCN(CCNC(=O)c2cn3ccnc(-c4ccc(OC)cc4)c3n2)CC1	28.2µM
Cc1ccc(C(=O)N2CCc3nc(C(C)C)nc(-c4ccc(Cl)cc4)c3CC2)cc1	-
COCCn1c(SCCOc2ccc(Cl)cc2)nnc1-c1ccccc1	-
CCCCn1nc(C(=O)N(C)C2CCS(=O)(=O)C2)c2ccccc2c1=O (stereo not drawn)	-
O=c1[nH]c(C2CCCN(Cc3ccc(F)cc3)C2)nn1-c1ccccc1 (stereo not drawn)	-
COc1ccc(-c2noc([C@@H](C)NC(=O)c3nc4ccccc4[nH]3)c2C(=O)O)cc1	28µM
Cc1ccc(C(=O)NCc2nnc3cc(-c4nc(C(C)C)no4)ccn23)cc1	10µM
Cn1c(=O)c2c(ncn2CCNc2ccc(Cl)cc2)n(C)c1=O	-
CCCNc1cc(N2CCC(CCC(=O)NCCN3CCCCCC3)CC2)ncn1	-
COc1nccnc1NC1CCN(C(=O)NCc2ccc(F)cc2)CC1	28.2µM
CCCCCC(=O)N[C@H]1C[C@@H](Cc2cc(COc3ccccc3)on2)C1(C)C	-
Cc1nc2cc(NC(=O)C3CCCCC3)ccc2o1	-
O=C(NCC1CC1)c1noc(-c2ccc[nH]c2=O)n1	-
COCCNC(=S)NNC(=O)c1cc(C)nc2ccccc12	-
CCC(C)NC(=O)C(C)NC(=O)NCc1ccc(C(F)(F)F)cc1 (stereo not drawn)	-
COc1ccc2cc(CNC(=O)CNC(=O)c3ccccc3)ccc2c1	-
Cc1nn(-c2ccc(F)cc2)c(Oc2ccc(F)cc2F)c1CCC(=O)NCC1CC1	-
Cc1ccc2c(=O)cc(C(=O)Nc3cccc(Cl)c3)oc2c1C	-
OCCN1CCN(c2ccc(-c3nc(-c4cccc(C(F)(F)F)c4)no3)cn2)CC1	28µM
COc1ccc(-c2cc(-c3cccnc3OC)cn3cncc23)cc1	35µM
COc1ccc(C(=O)N2CCCC(CO)CCNC(=O)CC2)c(OC)c1 (stereo not drawn)	-
COc1ccc(-n2c(=O)c3c(n2Cc2ccccc2)CN(Cc2ccc(F)cc2)CC3)cc1	-
CN1CCN(CCCNc2nc3ccccc3c3nc(-c4ccccc4)nn23)CC1	-
COc1ccc(C(=O)OCc2ccc(C#N)cc2)c(O)c1	-
SMILES	KDM5B inh
Cc1cccc(NC(=S)N/N=C2/CCCC(C)C2)c1 (stereo not drawn)	-
Cc1noc([C@@H]2CN(C(=O)c3c[nH]c4ccccc34)C[C@H]2CO)n1	-
CCNC(=O)N1CCCC1c1noc(CCC(=O)NCc2cc(F)cc(F)c2)n1 (stereo not drawn)	-
CC(C)C/C=N/NC(=O)c1ccccc1	-
Cn1nccc1CN1CCC2(CC1)CNC(=O)c1ccccc1O2	-
Cc1cccc(NC(=O)c2oc3ccccc3c2NC(=O)c2nn(-c3cccc(C)c3)ccc2=O)c1	-
O=C1c2cnc(-c3ccc(O)c(F)c3)nc2OCCN1c1ccccc1	-
Cc1cc(C(=O)N[C@@H]2CCOC[C@H]2OCC(=O)O)sc1-c1ccccc1	25µM
COc1ccc(Cc2nc3nccc(-c4ccsc4)n3n2)cc1	-
COc1cc(Cl)c(C)cc1NC(=O)CSc1nnc(CN2CCCC2)n1-c1ccccc1	-
O=C(NCCc1nc(-c2cccnc2)no1)C1NCCc2[nH]cnc21 (stereo not drawn)	-
Cc1ccc(-c2cc3c(=O)n(CCNC(=O)c4cccc(Cl)c4)ccn3n2)c(C)c1	28µM
CC(NC(=O)CSc1nc2ccccc2o1)c1ccccc1 (stereo not drawn)	-
COc1nc(C(=O)N2CCOCC2(C)C)cc2ccccc12	-
COc1ccc(N2CC(c3noc(-c4ccc(OC)cc4OC)n3)CC2=O)cc1 (stereo not drawn)	-
O=C1CC(c2ccccc2)N(C(=O)CNC(=O)c2ccoc2)CCCCCCN1 (stereo not drawn)	-
COCCNc1nc2c(S(=O)(=O)c3ccc(C)cc3)nnn2c2ccccc12	79.4µM
O=C(Nc1ccc(F)c(F)c1F)c1n[nH]c(=O)c2ccccc12	-
c1cn(-c2ccc3ncsc3c2)c(-c2cc3n(n2)CCCNC3)n1	3.5µM
CCCOCCc1nc2c([nH]1)CC(C)(C)CNC2=O	-
Cc1ccc(N2CC(C(=O)NCc3ccco3)CC2=O)cc1Cl (stereo not drawn)	-
CCn1cc(CNC(=O)c2cc(-c3ccccc3)nc3ccccc23)cn1	-
COc1ncc(-c2cc3c(nc2OC)nc(CC2CC2)n3C)cn1	-
O=C(N[C@H]1CCN2C(=O)c3cc(-c4ccc(F)cc4F)ccc3NC(=O)[C@@H]2C1)c1cccs1	-
CN(Cc1cccnc1)C(=O)CC1C(=O)NCCN1Cc1ccc(-c2ccccc2)cc1 (stereo not drawn)	-
SMILES	KDM5B inh
COc1ccc(NC(=O)NC[C@H]2COCc3nc4ccccc4n32)cc1	-
CC(C)(Oc1nn(CC2CC2)c2ccc(CN3CCCC3)cc12)C(=O)NCC(F)(F)F	35µM
COc1ccc(C(=O)Oc2cc(C)ccc2C)cc1I	-
Cc1nnc2n1CCC(N(C)C(=O)c1ccc3[nH]ccc3c1)CC2 (stereo not drawn)	-
Cc1cccc(-c2noc([C@@H]3Cc4nc[nH]c4CN3C(=O)Nc3cccc(F)c3)n2)c1	-
COc1ccc(-c2nnc3ccc(NCCc4ccccn4)nn23)nc1	40µM
COc1ccccc1NC(=O)COc1ccc(C)cc1-n1cnnc1	-
Cc1cccc(C)c1-c1nc(C(=O)N2CCC(C#N)CC2)n2ccccc12	100µM
Cc1nc(-c2ccc(F)cc2)n(Cc2ccc(F)cc2)c(=O)c1CCO	-
NC(N)=N/N=C/C=C/c1ccccc1	-
CN(Cc1ccccc1)C(=O)C1(c2ccc(NC(=O)C3CC3)cc2)CCCCC1	-
O=C(CCc1cc2ccccc2[nH]c1=O)NCCCN1CCCC1=O	-
CC(C)=CC(=O)N(Cc1cccs1)C1CC1	-
CCNC(=O)N1CCCOCCNC(=O)[C@@H]2CCC[C@@H]21	-
Cc1ccc2c(C(=O)NCc3ccccc3C(F)(F)F)cc(NC(=O)C(C)C)cc2n1	25µM
COc1cc(OC)c(C(=O)N2CCCC[C@H](N(C)C)C2)cc1OC	-
Cc1ccc(C)c(N2CCN(C(=O)c3noc(-c4ccc[nH]c4=O)n3)CC2)c1	28µM
CN(C)C[C@@H]1CN(c2ncccn2)C[C@H]1N	-
Cc1ccccc1NCC(=O)N1CCN(S(=O)(=O)c2ccc3ccccc3c2)CC1	-
CCC(CC)NC(=O)c1ccc(N(C)C)cc1	-
C/C(=N/Nc1ccccc1C(F)(F)F)c1cc(Cl)ccc1Cl	-
O=c1oc2ccc(Cl)cc2cc1-c1csc(Nc2ccc(F)cc2F)n1	-
CC(C)CCC(CCNCc1ccco1)c1ccco1 (stereo not drawn)	-
C/C(=N\NC(=O)C1CCCCC1)c1ccc2ccccc2c1	-
